According to the supplement of paper PMC9023506:
Where a name gives a salt, the structure may show the parent alone.

system: Danio rerio larvae (5 dpf); assay: optomotor response to fast red moving lines, difference vs DMSO (percentage points (treated minus DMSO)); higher = more of the behaviour than the DMSO vehicle control; conditions: 10 µM; exposure time: 3 h pre-incubation + 3 h imaging
Method: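 5-dpf wild-type zebrafish larvae were imaged in 96-well plates. They were treated with 190 Tocris FDA-approved drugs at 10 µM (1 µl/ml DMSO) for 3 h before and 3 h during imaging at 28.5 °C, 48 larvae per drug. Automated image analysis gave % time moving and optomotor responses. Values are drug group mean minus DMSO vehicle mean (n=844), in percentage points, for 10 behaviours.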

Question: Which optomotor response does the source give for `Nc1nc(Cl)nc2c1ncn2[C@@H]1O[C@H](CO)[C@@H](O)[C@@H]1F` [Clofarabine] here?
Answer: -10.5

Question: For `Cc1cc2c(s1)Nc1ccccc1N=C2N1CCN(C)CC1` [Olanzapine], which optomotor response is on record?
Answer: 9.42

Question: How did the optomotor response turn out when `Cc1ccc(NC(=O)c2ccc(CN3CCN(C)CC3)cc2)cc1Nc1nccc(-c2cccnc2)n1` [Imatinib mesylate] was run?
Answer: 1.11

Question: Which optomotor response does the source give for `COc1cc2nc(N3CCN(C(=O)c4ccco4)CC3)nc(N)c2cc1OC` [Prazosin hydrochloride] here?
Answer: 3.73

Question: How did the optomotor response turn out when `COCCc1ccc(OCC(O)CNC(C)C)cc1` (stereo not given) [Metoprolol tartrate] was run?
Answer: -7.77

Question: For `NC(=O)c1ncn([C@@H]2O[C@H](CO)[C@@H](O)[C@H]2O)n1` [Ribavirin], which optomotor response is on record?
Answer: 0.429

Question: Which optomotor response does the source give for `Nc1nc2[nH]cc(CCc3ccc(C(=O)N[C@@H](CCC(=O)O)C(=O)O)cc3)c2c(=O)[nH]1` [Pemetrexed] here?
Answer: -14.2

Question: Which optomotor response does the source give for `CC1(C)O[C@@H]2[C@@H](CO[C@@]3(COS(N)(=O)=O)OC(C)(C)O[C@@H]23)O1` [Topiramate] here?
Answer: -10.6

Question: How did the optomotor response turn out when `CC(C)(C)NC(=O)[C@@H]1C[C@@H]2CCCC[C@@H]2CN1C[C@@H](O)[C@H](Cc1ccccc1)NC(=O)[C@H](CC(N)=O)NC(=O)c1ccc2ccccc2n1` [Saquinavir mesylate] was run?
Answer: -8.88

Question: With `C/C(O)=C(\C#N)C(=O)Nc1ccc(C(F)(F)F)cc1` [Teriflunomide] as the molecule, how does the optomotor response read?
Answer: -7.56

Question: For `CCOC(=O)C1=C(COCCN)NC(C)=C(C(=O)OC)C1c1ccccc1Cl` (stereo not given) [Amlodipine besylate], which optomotor response is on record?
Answer: 7.5

Question: For `CCCc1nc2c(C)cc(-c3nc4ccccc4n3C)cc2n1Cc1ccc(-c2ccccc2C(=O)O)cc1` [Telmisartan], which optomotor response is on record?
Answer: 7.51

Question: With `CN(C)CCC[C@@]1(c2ccc(F)cc2)OCc2cc(C#N)ccc21` [Escitalopram oxalate] as the molecule, how does the optomotor response read?
Answer: -7.01

Question: For `O=C(c1ccc(OCCN2CCCCC2)cc1)c1c(-c2ccc(O)cc2)sc2cc(O)ccc12` [Raloxifene hydrochloride], which optomotor response is on record?
Answer: -14.5

Question: With `Cc1ccsc1C(=CCCN1CCC[C@@H](C(=O)O)C1)c1sccc1C` [Tiagabine hydrochloride] as the molecule, how does the optomotor response read?
Answer: 21.7

Question: For `Cc1cn([C@H]2C=C[C@@H](CO)O2)c(=O)[nH]c1=O` [Stavudine], which optomotor response is on record?
Answer: -8.38

Question: Which optomotor response does the source give for `OC(CNCC(O)C1CCc2cc(F)ccc2O1)C1CCc2cc(F)ccc2O1` (stereo not given) [Nebivolol hydrochloride] here?
Answer: -19.6

Question: With `CN(C)CCc1c[nH]c2ccc(Cn3cncn3)cc12` [Rizatriptan benzoate] as the molecule, how does the optomotor response read?
Answer: 5

Question: `N#Cc1ccc2[nH]cc(CCCCN3CCN(c4ccc5oc(C(N)=O)cc5c4)CC3)c2c1` [Vilazodone hydrochloride] was tested. Which optomotor response did it give?
Answer: -38.2

Question: With `CCN(Cc1ccncc1)C(=O)C(CO)c1ccccc1` (stereo not given) [Tropicamide] as the molecule, how does the optomotor response read?
Answer: -0.214

Question: How did the optomotor response turn out when `NC(=O)N1c2ccccc2C=Cc2ccccc21` [Carbamazepine] was run?
Answer: -9.08

Question: `CC(=O)S[C@@H]1CC2=CC(=O)CC[C@]2(C)[C@H]2CC[C@@]3(C)[C@@H](CC[C@@]34CCC(=O)O4)[C@H]12` [Spironolactone] was tested. Which optomotor response did it give?
Answer: -11.3

Question: `CC(=O)Oc1cc2c(s1)CCN(C(C(=O)C1CC1)c1ccccc1F)C2` (stereo not given) [Prasugrel] was tested. Which optomotor response did it give?
Answer: -8.05

Question: `O=C(O)C[C@H](O)C[C@H](O)/C=C/c1c(C2CC2)nc2ccccc2c1-c1ccc(F)cc1` [Pitavastatin calcium] was tested. Which optomotor response did it give?
Answer: 9.78

Question: `CCC(=O)O[C@]1(C(=O)SCF)[C@H](C)C[C@H]2[C@@H]3C[C@H](F)C4=CC(=O)C=C[C@]4(C)[C@@]3(F)[C@@H](O)C[C@@]21C` [Fluticasone propionate] was tested. Which optomotor response did it give?
Answer: -7.85

Question: For `COc1ccccc1Oc1c(NS(=O)(=O)c2ccc(C(C)(C)C)cc2)nc(-c2ncccn2)nc1OCCO` [Bosentan], which optomotor response is on record?
Answer: 0.298

Question: How did the optomotor response turn out when `O=C1CCc2cc(OCCCCc3nnnn3C3CCCCC3)ccc2N1` [Cilostazol] was run?
Answer: -1.51

Question: How did the optomotor response turn out when `CC(=O)O[C@]1(C(C)=O)CC[C@H]2[C@@H]3C=C(C)C4=CC(=O)CC[C@]4(C)[C@H]3CC[C@@]21C` [Megestrol Acetate] was run?
Answer: -10.3

Question: Which optomotor response does the source give for `O=C(Nc1c(Cl)cncc1Cl)c1ccc(OC(F)F)c(OCC2CC2)c1` [Roflumilast] here?
Answer: -10.8

Question: With `CCOC(=O)N1CCC(=C2c3ccc(Cl)cc3CCc3cccnc32)CC1` [Loratidine] as the molecule, how does the optomotor response read?
Answer: -26.1

Question: With `CNC(=O)c1ccccc1Sc1ccc2c(/C=C/c3ccccn3)n[nH]c2c1` [Axitinib] as the molecule, how does the optomotor response read?
Answer: -2.38

Question: With `CC(C)COCC(CN(Cc1ccccc1)c1ccccc1)N1CCCC1` (stereo not given) [Bepridil hydrochloride] as the molecule, how does the optomotor response read?
Answer: 7.72

Question: Which optomotor response does the source give for `N#Cc1ccc(C(c2ccc(C#N)cc2)n2cncn2)cc1` [Letrozole] here?
Answer: 4.75

Question: With `CCOc1cc(CC(=O)N[C@@H](CC(C)C)c2ccccc2N2CCCCC2)ccc1C(=O)O` [Repaglinide] as the molecule, how does the optomotor response read?
Answer: -12.1

Question: `CC(=O)O[C@H]1C(=O)[C@@]2(C)[C@H]([C@H](OC(=O)c3ccccc3)[C@]3(O)C[C@H](OC(=O)[C@H](O)[C@@H](NC(=O)c4ccccc4)c4ccccc4)C(C)=C1C3(C)C)[C@]1(OC(C)=O)CO[C@@H]1C[C@@H]2O` [Taxol] was tested. Which optomotor response did it give?
Answer: -16.4

Question: For `CCCCCCCN(CC)CCCC(O)c1ccc(NS(C)(=O)=O)cc1` (stereo not given) [Ibutilide hemifumarate], which optomotor response is on record?
Answer: 3.06

Question: How did the optomotor response turn out when `CCc1nc(N)nc(N)c1-c1ccc(Cl)cc1` [Pyrimethamine] was run?
Answer: 9.74

Question: For `CN1CCN2c3ncccc3Cc3ccccc3C2C1` (stereo not given) [Mirtazapine], which optomotor response is on record?
Answer: -5.17

Question: Which optomotor response does the source give for `COc1cc([C@@H]2c3cc4c(cc3[C@@H](O[C@@H]3O[C@@H]5CO[C@@H](C)O[C@H]5[C@H](O)[C@H]3O)[C@H]3COC(=O)[C@H]23)OCO4)cc(OC)c1O` [Etoposide] here?
Answer: -4.84

Question: Which optomotor response does the source give for `Cc1cc(C2CCCCC2)n(O)c(=O)c1` [Ciclopirox] here?
Answer: 3.21
